Active and inactive are the calls of the source. The call rests on the fitted dose curve.
Biological target: Thyrotropin-releasing hormone receptor (Homo sapiens) (UniProt P34981)
Assay: qHTS assay to identify small molecule agonists of the thyrotropin-releasing hormone receptor (TRHR) signaling pathway (AID 1346891);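 further: HEK293 cells expressing TRHR with calcium dye readout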
Conditions: TRHR-HEK293 calcium fluorescence, agonist mode; series mostly up to 57.6 µM; activation: at the top concentration
Text: National Center for Advancing Translational Sciences [NCATS] NIH Chemical Genomics Center [NCGC] U.S. Environmental Protection Agency [EPA] National Institutes of Environmental Health Sciences [NIEHS] National Toxicology Program [NTP] Assay overview: Thyrotropin-releasing hormone (TRH) receptor (TRHR) is a G-protein-coupled receptor which binds the tripeptide thyrotropin releasing hormone. TRHR is found in the brain and, when bound by TRH, acts (through phospholipase C) to increase intracellular inositol trisphosphate. It plays a crucial role in the anterior pituitary where it controls the synthesis and secretion of thyroid stimulating hormone and prolactin. The TRHR-Hek293 assay is a cell-based assay, and it has the potential to screen G protein-coupled receptors. A compound/drug can either activate (agonist) or suppress (antagonist) GPCRs that can be monitored by levels of intracellular calcium. Using this assay, the Tox21 10K compound library was screened to identify potential TRHR agonists.
Assay Protocol Summary: The TRHR-Hek293 cells were dispensed at 1500cells/4uL/well in 1536-well black-clear bottom plates using a Multidrop dispenser. After the assay plates were incubated at a 37 C/5% CO2 incubator for 18 hours, 4 uL of Dye-Loading Solution was added to each well. The plates were incubated at 37 C for 2 hours. For agonist mode, 23 nL of compounds dissolved in DMSO, positive controls or DMSO only was transferred to the assay plate by a pin tool. The fluorescence intensity in the plates was measured using FDSS 7000EX kinetic plate reader for 3 min at 1 sec intervals. Each test compound was measured at 15 concentrations and in triplicates.
On the % scale 0 is the no-effect control and ±100 the full control effect.

Sequence of Thyrotropin-releasing hormone receptor (Homo sapiens) (P34981 whole entry, looked up): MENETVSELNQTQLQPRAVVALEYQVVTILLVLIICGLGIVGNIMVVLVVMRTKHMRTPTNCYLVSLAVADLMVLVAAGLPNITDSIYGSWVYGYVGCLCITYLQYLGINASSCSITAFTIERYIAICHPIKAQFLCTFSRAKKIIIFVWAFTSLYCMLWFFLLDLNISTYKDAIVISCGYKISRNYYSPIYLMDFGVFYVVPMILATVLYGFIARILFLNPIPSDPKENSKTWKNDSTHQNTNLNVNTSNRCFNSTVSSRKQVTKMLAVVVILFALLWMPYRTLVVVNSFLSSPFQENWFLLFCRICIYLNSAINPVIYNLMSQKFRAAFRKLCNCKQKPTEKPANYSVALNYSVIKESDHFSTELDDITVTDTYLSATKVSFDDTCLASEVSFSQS

| SMILES | activation |
| --- | --- |
| CC(CC=O)CC(C)(C)C (stereo not given) | -0.0445% (inactive) |
| Cc1ncc([C@@H](CCCCCCc2ccc3c(n2)NCCC3)CC(=O)O)cn1 | -1.09% (inactive) |
| O=C1NC(=O)C2CC=CCC12 (stereo not given) | 0.176% (inactive) |
| CC(C)C[C@@H](N)C(=O)O | -0.187% [at 11.8 µM] (inactive) |
| C[N+]1(C)[C@@H]2CC(OC(=O)[C@H](CO)c3ccccc3)C[C@H]1[C@@H]1O[C@@H]12 (stereo not given in full) | -0.0428% [at 26.5 µM] (inactive) |
| Nc1ccncc1N | -2.32% [at 26.5 µM] (inactive) |
| CCCOC(=O)CC | -0.112% (inactive) |
| OCCc1ccccn1 | -0.317% (inactive) |
| C1CCC2(CCCCO2)OC1 | -0.145% (inactive) |
| CC(C(=O)O)c1cccc(Oc2ccccc2)c1 (stereo not given) | 0.169% [at 26.5 µM] (inactive) |
| CC1CCC(CO)CC1 (stereo not given) | 0.0976% (inactive) |
| CN(C)CCN(C)CCN(C)C | 0.0293% (inactive) |
| C=C(C)C(=O)OCCOCCOCCOCCOC(=O)C(=C)C | 0.0549% (inactive) |
| CCOC(=O)OC(C)OC1=C(C(=O)Nc2ccccn2)N(C)S(=O)(=O)c2ccccc21 (stereo not given) | -0.0095% [at 26.5 µM] (inactive) |
| CC(C)=CCC/C(C)=C/C#N | 0.171% (inactive) |
| O=CN(CCO)CCO | -0.119% (inactive) |
| O=S(=O)(O)c1cccc2c(S(=O)(=O)O)cccc12 | -0.271% (inactive) |
| CNCC(O)c1ccc(O)c(O)c1 (stereo not given) | 11.7% [at 26.5 µM] (inactive) |
| O=[N+]([O-])c1ccc(/C=N\O)o1 | -0.3% [at 26.5 µM] (inactive) |
| Clc1cc(Cl)cc(Cl)c1 | -0.0206% (inactive) |

| SMILES | activation |
| --- | --- |
| Cc1onc(-c2c(Cl)cccc2Cl)c1C(=O)Cl | -0.081% [at 26.5 µM] (inactive) |
| CCOC(=O)c1ccccc1 | -0.345% (inactive) |
| CCCCS(=O)(=O)N[C@@H](Cc1ccc(OCCCCC2CCNCC2)cc1)C(=O)O | -0.537% [at 26.5 µM] (inactive) |
| CC(=O)N1C[C@H](O)C[C@H]1C(=O)O | -0.356% [at 26.5 µM] (inactive) |
| CCOC(=O)COC(=O)c1ccccc1C(=O)OCC | -0.179% (inactive) |
| CC(=O)c1cnccn1 | 2.39% (inactive) |
| Cc1c(N)c(=O)n(-c2ccccc2)n1C | -0.0243% [at 26.5 µM] (inactive) |
| C[N+](C)(CCOc1ccccc1)Cc1cccs1 | 0.0808% [at 26.5 µM] (inactive) |
| COC(=O)Nc1ccc(Cl)c(Cl)c1 | 0.76% (inactive) |
| CN(C)CCCN(C)CCCN(C)C | -0.0113% (inactive) |
| Cc1ccc(C(=O)c2ccccc2)cc1 | 0.4% (inactive) |
| Cc1nc2ccc(CN(C)c3ccc(C(=O)N[C@@H](CCC(=O)O)C(=O)O)s3)cc2c(=O)[nH]1 | -0.0976% [at 26.5 µM] (inactive) |
| Clc1cc(Cl)c(Cl)nc1Cl | -0.0847% (inactive) |
| CC(=O)Oc1cccc(C)c1 | -0.273% [at 26.5 µM] (inactive) |
| NC(=O)Cc1cccc2ccccc12 | 0.212% (inactive) |
| CC(=O)OCC(=O)[C@@]1(O)[C@H](C)C[C@H]2[C@@H]3CCC4=CC(=O)C=C[C@]4(C)[C@@]3(F)[C@@H](O)C[C@@]21C | 1.5% [at 26.5 µM] (inactive) |
| c1ccc2sc(SN3CCOCC3)nc2c1 | -0.074% [at 26.5 µM] (inactive) |
| CN1CC(=O)N/C1=N/C(=O)Nc1cccc(Cl)c1 | 0.133% [at 26.5 µM] (inactive) |
| CCCCN(CCC(=O)OCC)C(C)=O | 0.0081% (inactive) |
| CC[C@H]1OC(=O)[C@H](C)[C@@H](O[C@H]2C[C@@](C)(OC)[C@@H](O)[C@H](C)O2)[C@H](C)[C@@H](O[C@@H]2O[C@H](C)C[C@H](N(C)C)[C@H]2O)[C@](C)(OC)C[C@@H](C)C(=O)[C@H](C)[C@@H](O)[C@]1(C)O | 0.141% (inactive) |
